Assay outcomes: PubChem BioAssay, National Center for Advancing Translational Sciences (NCATS)
Sampled rows, rich in hits. Any-hit rate of the full collection: about 2.9%.
PI5P4K alpha inh: qHTS for Inhibitors of phosphatidylinositol 5-phosphate 4-kinase (PI5P4K). Phosphatidylinositol 5-phosphate 4-kinase type-2 alpha (Homo sapiens), P48426. PI5P4Kalpha enzyme, ADP-Glo luminescence, 60 min; active compounds read low. max response, %. 1.2% of 330,000 active. AID 652105, 2013; active means max response of -50% or lower; inconclusive means between -30% and -50%; inactive means -30% or higher; further: value at the top dose of about 77 µM; on the % scale 0 is the no-effect control and ±100 the full control effect
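Luminescence from ADP-Glo served as readout of PI5P4Kalpha activity in a qHTS format. Reaction: enzyme, substrate, compound, ATP at 5 microM final, 60 min at RT.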
POLH inh: qHTS for Inhibitors of Polymerase Eta. Potency, µM (doses to about 114 µM), without a hit: at the top dose activity change, negative = inhibition, most hits filed as inhibitors. recombinant Pol eta, fluorescent DNA replication assay. AID 588591, 2011. 1.2% of 390,000 active; further: potency means the concentration at half of the fitted maximal effect; on the % scale 0 is the no-effect control and ±100 the full control effect
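Fluorescent replication assay: 50 nM final substrate added after a 15 min room-temperature compound preincubation with 10 nM enzyme. Signal taken at 0 min and again at 10 min.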
POLI inh: qHTS for Inhibitors of Polymerase Iota | DNA polymerase iota (Homo sapiens), Q9UNA4 | 1% of 390,000 active | Potency, µM (series often up to 115 µM), inactives show at the highest dose activity, negative = inhibition, hits mostly inhibitors | Pol iota fluorescent replication assay, 10 min; further: potency means the concentration at half of the fitted maximal effect
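Pol iota at 10 nM preincubated 15 min with compounds at room temperature; reaction started with fluorescent substrate, 50 nM final. Fluorescence read kinetically at 0 and 10 min; buffer-only wells as negative control.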
ALOX12 inh: Primary qHTS assay for inhibitors of human arachidonate 12S-lipoxygenase (ALOX12): Round 2; Polyunsaturated fatty acid lipoxygenase ALOX12 (Homo sapiens), P18054; purified 12hLO, xylenol orange hydroperoxide absorbance; Potency, µM (doses to about 108 µM), inactives show top-dose activity change, negative = inhibition, usual class: inhibitors; 1.1% of 580,000 active; AID 1671190, 2021; further: potency means the concentration at half of the fitted maximal effect; on the % scale 0 is the no-effect control and ±100 the full control effect
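Purified human 12hLO (150 nM final) in 25 mM Hepes, 0.01% Triton X-100, pH 7.0 was preincubated 15 min at room temperature with compound. Then 40 uM arachidonic acid was added, 30 min. Hydroperoxide was read by Fe-XO absorbance ratio 573/405 nm.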
Pol beta inh: qHTS Assay for Inhibitors of DNA Polymerase Beta; AID 485314, 2010; P06746; 1.3% of 340,000 active; Pol beta primer extension/strand displacement, fluorescence kinetic; Potency, µM (titrated, usually from 114 µM), without a hit: at the highest dose activity change, negative = inhibition, actives largely listed as inhibitors; further: potency means the concentration at half of the fitted maximal effect; on the % scale 0 is the no-effect control and ±100 the full control effect
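Preincubation: enzyme (10 nM) with compound, 15 min, RT. Reaction: substrate added to 50 nM final. Reads: 0 and 10 min. Analysis: normalized, Hill fit.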
POLK inh: qHTS for Inhibitors of Polymerase Kappa | purified Pol kappa, fluorescent DNA synthesis assay, 10 min | Potency, µM (series often up to 107 µM), inactives show at the highest dose activity, negative = inhibition, most hits filed as inhibitors | 0.53% of 400,000 active | AID 588579, 2011; further: potency means the concentration at half of the fitted maximal effect; on the % scale 0 is the no-effect control and ±100 the full control effect
Target sequence (Q9UBT6 whole entry, looked up): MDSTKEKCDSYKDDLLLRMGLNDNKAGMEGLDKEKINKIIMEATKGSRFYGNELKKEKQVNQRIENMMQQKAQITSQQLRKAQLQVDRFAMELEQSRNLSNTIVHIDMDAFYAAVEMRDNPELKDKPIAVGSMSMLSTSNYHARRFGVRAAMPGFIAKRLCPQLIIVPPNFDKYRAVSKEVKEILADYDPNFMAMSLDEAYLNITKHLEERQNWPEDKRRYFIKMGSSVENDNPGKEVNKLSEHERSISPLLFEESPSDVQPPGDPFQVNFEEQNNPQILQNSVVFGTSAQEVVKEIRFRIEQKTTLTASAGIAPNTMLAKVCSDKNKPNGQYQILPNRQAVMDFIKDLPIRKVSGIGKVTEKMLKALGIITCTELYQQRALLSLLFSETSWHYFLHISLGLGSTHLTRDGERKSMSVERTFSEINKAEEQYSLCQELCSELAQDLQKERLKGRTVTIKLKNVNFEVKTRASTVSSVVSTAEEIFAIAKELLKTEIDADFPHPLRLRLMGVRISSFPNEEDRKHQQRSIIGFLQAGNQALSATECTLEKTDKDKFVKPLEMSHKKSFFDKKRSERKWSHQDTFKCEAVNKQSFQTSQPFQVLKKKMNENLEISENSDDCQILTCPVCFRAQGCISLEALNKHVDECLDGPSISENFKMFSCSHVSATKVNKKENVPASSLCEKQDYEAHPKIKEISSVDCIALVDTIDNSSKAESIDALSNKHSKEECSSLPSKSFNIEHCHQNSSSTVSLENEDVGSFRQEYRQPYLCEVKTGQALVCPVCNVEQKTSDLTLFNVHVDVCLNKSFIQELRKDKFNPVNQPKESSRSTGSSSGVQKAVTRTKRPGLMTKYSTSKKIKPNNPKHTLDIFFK
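First, compounds were pin-transferred onto 10 nM Pol kappa. After 15 min at room temperature, substrate was added to 50 nM final. Fluorescence was then measured kinetically at 0 and 10 min.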
Numbers without * were called inactive; i = inactive; ? = inconclusive; nt = no result shown; [ ] = another dose, or the depositor's remark. Unless noted, the call rests on the fitted dose curve; in most records, active means well fitted inhibition curve with a large enough effect; inconclusive means small, poorly fitted or top-dose-only effect, or another doubt; inactive means no such curve, though single readings can be large or run the other way.

SMILES	PI5P4K alpha inh	POLH inh	POLI inh	ALOX12 inh	Pol beta inh	POLK inh
COc1cccc(C(C)=C2SC(=S)NC2=O)c1	-71*	-7%	-13%	?	nt	-17%
Cc1ccc(CC(=O)NCCc2ccc(S(N)(=O)=O)cc2)cc1	-1	2%	-13%	i	22%	2%
CCOCCCNC(=O)/C(C#N)=C\c1cccc(F)c1	nt	nt	nt	-13%	nt	nt
CNC(=O)CCNC(=O)c1ccccc1-c1ncc(-c2ccc(F)cc2)o1	nt	nt	nt	2%	nt	nt
Cc1c(C(C)(C)C)sc(=N)n1C	nt	nt	nt	45µM*	nt	nt
COc1ccc(NC(=O)/C(C#N)=C\c2ccc(-c3cccc(C(=O)O)c3C)o2)cc1	-20	22µM*	?	-19%	7.9µM*	?
O=C(O)c1ccc(NCc2c(Cl)cccc2Cl)cc1	nt	nt	nt	5%	nt	nt
COc1ccc2c(CC(=O)OCC(=O)Nc3ccc(C)cc3)coc2c1	-26	20µM*	?	19%	nt	?
Cc1ccc(NC(=O)c2ccc(Cl)c(N3C(=O)C=CC3=O)c2)cc1	-68*	-3%	2%	?	1%	-10%
O=S1(=O)CC(O)C(O)CS1 (centres undefined)	-69*	nt	nt	?	nt	nt
NC(=S)NN=C1CCC(C2CCCCC2)CC1 (centres undefined)	-2	-21%	47%	35µM*	nt	-9%
COc1ccc(-c2ccc(Nc3ccc(C(=O)N4CCOCC4)cc3)nn2)cc1OC	-1	-10%	?	-13%	28µM*	-42%
COC(=O)c1ccc(/C=C2\N=C(SC)SC2=O)cc1	0	-10%	-8%	-12%	-2%[57.1 µM]	1%
COc1cc(/C=N/Nc2ccc(S(N)(=O)=O)cc2[N+](=O)[O-])cc(OC)c1O	2	?	40µM*	-24%	?	-20%
Cc1cn2c(=O)cc(CSc3ccccc3NC(=O)COc3ccccc3C)nc2s1	nt	nt	nt	34%	nt	nt
O=C(Cc1ccc(S(=O)(=O)N2CCOCC2)s1)Nc1ccc(N2CCOCC2)cc1	-24	-23%	59%	2%	32µM*	1%
Cc1cc(C)cc(NC(=O)CCn2cnc3c2c(=O)n(C)c(=O)n3C)c1	nt	nt	nt	18%	nt	nt
CCc1cc(C(=O)NNC(=S)NC(=O)c2ccccc2)cs1	nt	nt	nt	40µM*	nt	nt
CC(=O)C(=Cc1ccc(-c2ccccc2)cc1)C(=O)c1ccccc1	-1	nt	nt	-26%	nt	nt
Cc1cc2nc(-c3ccccc3Br)n(C(C(=O)NC(C)(C)C)c3ccccc3)c2cc1C (centres undefined)	nt	nt	nt	-9%	nt	nt
COc1ccccc1Oc1coc2cc(OC(=O)c3ccccc3F)ccc2c1=O	nt	nt	nt	9%	nt	nt
CCOc1ccc(NC(=O)CSc2oc(-c3cccs3)nc2S(=O)(=O)c2ccc(Cl)cc2)cc1	nt	-24%	6%	2%	13%	-17%
CCOc1cc(C#N)c(NC(=O)c2ccc(OC)c(S(=O)(=O)N(CC)CC)c2)cc1OCC	nt	nt	nt	0%	nt	nt
COc1ccccc1C(C)NCC(=O)NC(=O)NCc1ccco1 (centres undefined)	-18	?	50µM*	6%	nt	-31%
COc1cccc(C(=O)c2cn(CC(=O)Nc3cccc(Cl)c3C)c3nc(C)ccc3c2=O)c1	nt	-10%	-24%	?	-21%	-15%
SMILES	PI5P4K alpha inh	POLH inh	POLI inh	ALOX12 inh	Pol beta inh	POLK inh
Cc1ccc(-c2csc3nc4cc(C(=O)NC5CCC(O)CC5)ccc4c(=O)n23)cc1 (centres undefined)	-18	4%	?	11µM*	6%	-15%
COc1ccc2c(C)c(CC(=O)NCCCn3ccnc3)c(=O)oc2c1OC	nt	nt	nt	-1%	nt	nt
Cc1c(-c2nsc(NC(=O)c3cccs3)n2)nnn1-c1ccc(Br)cc1	nt	?	?	-9%	3.2µM*	-21%
CC(OC(=O)c1ccc(NC(=O)CC#N)cc1)C(=O)NC(c1ccccc1)c1ccccc1 (centres undefined)	?	50µM*	?	187%	nt	-36%
CN(Cc1ccc(F)cc1)C(=O)c1cccc(NS(=O)(=O)c2ccccc2)c1	-1	-10%	23%	0%	28%	-5%
Oc1ccccc1-c1cc(-c2ccco2)[nH]n1	nt	-6%	?	20µM*	0%	-7%
CCC(NC(=O)CCc1ncc(-c2ccccc2F)o1)c1ccc(OC)cc1 (centres undefined)	nt	nt	nt	-4%	nt	nt
O=S(=O)(c1cccc2nsnc12)N(Cc1ccc2c(c1)OCO2)C1CCCC1	nt	nt	nt	16%	nt	nt
CN(C)/C=C/C1=C([N+](=O)[O-])C(c2cccc([N+](=O)[O-])c2)NC(=O)N1 (centres undefined)	-83*	?	?	-8%	-13%	-40%
O=C(C1=C(O)C(=O)N(Cc2ccco2)C1c1cccnc1)c1cc2ccccc2o1 (centres undefined)	-19	?	?	?	7%	-23%
O=C(Cn1sc2ccccc2c1=O)Nc1ccccc1	-82*	-8%	nt	0.89µM*	nt	nt
FC(F)(F)c1ccccc1-c1nccc(NCCN2CCOCC2)n1	nt	nt	nt	?	nt	1%[60.1 µM]
COc1ccc(CNc2ncnc3ccc(-c4ccccc4C#N)cc23)c(OC)c1	nt	nt	nt	?	nt	40µM*
CCOc1ccc(C2C(C#N)=C(N)SC(N)=C2C#N)cc1OCC	-51*	-6%	5%	?	24%	-15%
CCNC(=O)NC(=O)C(C)OC(=O)c1cc(C)nc2ccccc12 (centres undefined)	nt	nt	nt	13%	nt	nt
O=C1c2cnc(-c3ccc(Oc4ccccc4)cc3)nc2OCCN1CC1CC1	nt	nt	nt	1%[176 µM]	nt	nt
Cn1cc(CC(=O)N2CCCc3ncc(C(=O)Nc4cccc(Cl)c4)cc32)c2ccccc21	nt	nt	nt	11%	nt	nt
Clc1cccc(Cc2c(-c3ccco3)nc3c4ccccc4ccn23)c1	-3	nt	nt	10µM*	nt	nt
Cc1cc(OCC(=O)OCCOc2ccccc2)ccc1Cl	nt	nt	nt	10%	nt	nt
O=C(c1cccc(F)c1)N1CCC2(CC1)NC(=O)N(c1ccccc1Cl)N2	nt	nt	nt	1.3µM*	nt	nt
NC(=S)N=Nc1c(O)cc(O)c2[nH]c(=O)ccc12	-72*	1.8µM*	3.2µM*	?	nt	?
COc1cc(Cl)c(C)cc1NC(=O)c1ccc(-n2cccn2)cc1	nt	nt	nt	15%	nt	nt
NC(=S)NNc1ccnc2cc(Cl)ccc12	?	-4%	71%	5.6µM*	1%	-1%
CCc1ccc2nc(N(CCN(C)C)C(=O)c3ccc4ncsc4c3)sc2c1	?	-18%	104%	35µM*	1%	-15%
